L3MBTL1 block: inhibitors of human L3MBTL1; Q9Y468; AlphaScreen L3MBTL1–H3K9me1 peptide binding; Potency, µM (top dose mostly 57.1 µM), without a hit: top-dose activity, negative = inhibition, hits mostly inhibitors; actives 0.66% (n = 230,000); AID 485360; note: % is set by controls: 0 for no effect and ±100 for the full control effect; nearly all actives have a fitted effect of over 60% in size
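AlphaScreen proximity signal between nickel-chelate acceptor and streptavidin donor beads (final 10 ug/mL) reports binding of 50 nM L3MBTL1 to 75 nM biotin-H3 K9me1 peptide; complex incubated with compounds 30 min at room temperature; cefsulodin titration as control.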
Sfp PPTase inh: blocks B. subtilis Sfp PPTase activity. Potency, µM, without a hit: largest response in the series, negative = inhibition, hits mostly inhibitors. Biochemical Sfp PPTase activity, qHTS. Q9F4F7. actives 3.5% (n = 310,000);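 note: the enzyme is Sfp with the accession as filed and its product quenches rhodamine fluorescence; 0% = enzyme reaction without inhibitor and -100% = no enzyme wells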
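After 15 min at room temperature with compound, 15 nM Sfp received 5 uM rhodamine-CoA plus 12.5 uM BHQ-2-ybbR (50 mM Hepes pH 7.6, 10 mM MgCl2). Rate came from the fluorescence difference over 30 min, ex 525/em 598 nm.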
JMJD2A Tudor: blocks the human JMJD2A Tudor domain; AlphaScreen JMJD2A-Tudor / H3K4me3 peptide binding; Potency, µM (top dose mostly 114 µM), for the others: top-dose activity change, negative = inhibition, actives largely listed as inhibitors; actives 4.4% (n = 390,000); AID 504339; note: % is set by controls: 0 for no effect and ±100 for the full control effect; nearly all actives have a fitted effect of over 50% in size
HP1b chromo inh: HP1-beta chromodomain-methylated histone interaction inhibition; P83916; AlphaScreen HP1-beta / biotin-H3K9me3 peptide binding; Potency, µM (doses to about 114 µM), inactives show top-dose activity change, negative = inhibition, usual class: inhibitors; actives 0.56% (n = 390,000); AID 540317; note: nearly all actives have a fitted effect of over 70% in size
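AlphaScreen: HP1-beta (50 nM) preformed 30 min with biotin-H3(1-18)K9me3 peptide (50 nM) in PBS pH 7.4, 0.01% Tween-20. Compound added for 30 min at RT, then streptavidin donor/nickel chelate acceptor beads (10 ug/mL) for 30 min.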
G9a block: blocks human histone lysine methyltransferase G9a | G9a H3K9 monomethylation, AlphaScreen, 2 h | Potency, µM (doses to about 102 µM), without a hit: top-dose activity, negative = inhibition, hits mostly inhibitors | actives 8.8% (n = 350,000) | AID 504332; note: % is set by controls: 0 for no effect and ±100 for the full control effect; nearly all actives have a fitted effect of over 75% in size
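AlphaScreen detection with an anti-monomethyl H3K9 antibody quantified product after a 2 h room-temperature reaction containing 500 nM biotinylated H3K9 peptide, 20 µM SAM and 20 nM enzyme, which had been preincubated 15 min with compound.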
BAZ2B inh: inhibitors of human BAZ2B bromodomain. Q9UIF8. AlphaScreen BAZ2B-H3K14Ac peptide displacement. Potency, µM (series often up to 114 µM), without a hit: at the highest dose activity change, negative = inhibition, usual class: inhibitors. actives 4.4% (n = 360,000). AID 504333; note: % is set by controls: 0 for no effect and ±100 for the full control effect; nearly all actives have a fitted effect of over 60% in size
Target sequence (Q9UIF8 whole entry, looked up): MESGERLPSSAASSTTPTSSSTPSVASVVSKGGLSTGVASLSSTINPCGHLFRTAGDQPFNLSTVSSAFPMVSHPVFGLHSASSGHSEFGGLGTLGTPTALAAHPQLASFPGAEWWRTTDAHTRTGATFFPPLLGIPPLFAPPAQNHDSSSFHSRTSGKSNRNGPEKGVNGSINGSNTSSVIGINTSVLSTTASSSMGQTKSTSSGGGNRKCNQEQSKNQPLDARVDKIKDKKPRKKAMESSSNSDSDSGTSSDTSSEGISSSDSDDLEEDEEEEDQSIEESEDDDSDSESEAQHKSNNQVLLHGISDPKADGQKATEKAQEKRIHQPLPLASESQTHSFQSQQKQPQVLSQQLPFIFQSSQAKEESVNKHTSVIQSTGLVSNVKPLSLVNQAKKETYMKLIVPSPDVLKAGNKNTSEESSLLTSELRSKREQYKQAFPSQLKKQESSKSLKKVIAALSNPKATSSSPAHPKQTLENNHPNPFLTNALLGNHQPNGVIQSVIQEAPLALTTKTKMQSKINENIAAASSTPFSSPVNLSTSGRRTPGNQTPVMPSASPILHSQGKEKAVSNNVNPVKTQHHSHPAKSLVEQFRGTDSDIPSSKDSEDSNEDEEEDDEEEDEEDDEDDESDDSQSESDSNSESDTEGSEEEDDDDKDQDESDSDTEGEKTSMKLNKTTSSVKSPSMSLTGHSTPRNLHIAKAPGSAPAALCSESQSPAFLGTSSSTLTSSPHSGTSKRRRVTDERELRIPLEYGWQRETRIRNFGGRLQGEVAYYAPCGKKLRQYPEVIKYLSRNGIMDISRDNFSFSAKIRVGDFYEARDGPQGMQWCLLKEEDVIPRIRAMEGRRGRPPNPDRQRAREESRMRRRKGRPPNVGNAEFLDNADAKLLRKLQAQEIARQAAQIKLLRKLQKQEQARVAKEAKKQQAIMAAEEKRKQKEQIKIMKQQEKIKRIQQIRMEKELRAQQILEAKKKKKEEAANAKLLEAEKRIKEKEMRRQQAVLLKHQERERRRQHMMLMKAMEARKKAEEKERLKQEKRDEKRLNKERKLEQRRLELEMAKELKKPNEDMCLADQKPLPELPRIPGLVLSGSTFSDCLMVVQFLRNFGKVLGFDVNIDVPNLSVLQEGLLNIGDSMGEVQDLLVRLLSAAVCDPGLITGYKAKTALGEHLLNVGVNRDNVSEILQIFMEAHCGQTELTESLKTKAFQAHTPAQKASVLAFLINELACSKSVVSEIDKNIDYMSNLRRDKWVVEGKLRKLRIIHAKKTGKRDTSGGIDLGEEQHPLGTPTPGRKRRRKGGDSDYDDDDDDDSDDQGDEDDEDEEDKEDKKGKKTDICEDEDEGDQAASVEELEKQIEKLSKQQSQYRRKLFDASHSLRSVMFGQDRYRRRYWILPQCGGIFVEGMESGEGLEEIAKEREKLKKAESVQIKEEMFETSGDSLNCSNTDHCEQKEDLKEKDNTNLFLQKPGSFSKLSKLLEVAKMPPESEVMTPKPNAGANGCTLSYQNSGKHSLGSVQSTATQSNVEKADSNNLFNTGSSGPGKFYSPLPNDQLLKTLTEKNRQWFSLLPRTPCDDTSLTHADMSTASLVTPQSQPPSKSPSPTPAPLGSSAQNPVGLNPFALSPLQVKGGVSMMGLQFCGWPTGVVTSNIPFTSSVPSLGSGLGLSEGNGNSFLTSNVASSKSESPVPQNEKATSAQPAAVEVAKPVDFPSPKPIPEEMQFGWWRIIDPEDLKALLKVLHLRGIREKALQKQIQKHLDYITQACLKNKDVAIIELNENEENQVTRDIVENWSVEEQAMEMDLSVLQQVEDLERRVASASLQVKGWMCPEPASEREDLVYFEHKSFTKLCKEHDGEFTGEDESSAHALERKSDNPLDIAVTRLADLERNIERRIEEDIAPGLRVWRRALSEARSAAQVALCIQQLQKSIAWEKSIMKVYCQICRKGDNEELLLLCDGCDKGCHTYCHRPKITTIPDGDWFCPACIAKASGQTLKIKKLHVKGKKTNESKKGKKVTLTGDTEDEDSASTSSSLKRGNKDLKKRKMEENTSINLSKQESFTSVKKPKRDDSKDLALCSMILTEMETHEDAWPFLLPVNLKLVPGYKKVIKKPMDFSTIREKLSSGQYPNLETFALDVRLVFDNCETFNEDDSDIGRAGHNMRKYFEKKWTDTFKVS
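AlphaScreen displacement of biotin-H3(5-23)K14Ac peptide (50 nM final) from BAZ2B (50 nM final) in PBS pH 7.4, 0.01% Tween-20; complex preformed 30 min RT, then compounds (top 110 uM) 30 min RT, beads 20 min dark.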
* = called active by the depositor; [ ] = another dose, or the depositor's remark. In the library only some 12% were active in any assay of this set; here they are far more common. Calls come from the whole dose curve; as a rule, active = well fitted curve in the direction sought with a large enough effect; inconclusive = small, poorly fitted or top-dose-only effect, or another doubt; inactive = no such curve, though single readings can be large; an effect the other way counts as inactive or inconclusive. Potency is the fitted concentration of half-maximal effect.

`COc1ccc(-c2cc(C(F)(F)F)n3nc(C(=O)NCc4ccco4)cc3n2)cc1` gave L3MBTL1 block 12%, Sfp PPTase inh -11%, JMJD2A Tudor 6%, HP1b chromo inh 25%, G9a block -1%[59 µM] and BAZ2B inh 4%.
CC(C)Cc1nc2ccccc2[nH]1 was read as L3MBTL1 block 7%, Sfp PPTase inh 10%, JMJD2A Tudor 12%, HP1b chromo inh 26%, G9a block inconclusive and BAZ2B inh -2%.
O=C(O)c1ccc(S(=O)(=O)N[C@H](Cc2c[nH]c3ccccc23)C(=O)O)cc1 was read as L3MBTL1 block -4%, Sfp PPTase inh -9%, JMJD2A Tudor -27%, G9a block -43%[12.7 µM] and BAZ2B inh -12%.
`O=[N+]([O-])c1ccc(Nc2c3ccccc3nc3ccccc23)cc1` gave Sfp PPTase inh 6%, JMJD2A Tudor inconclusive, HP1b chromo inh -20%, G9a block 13µM* and BAZ2B inh inconclusive.
Screening O=C(Oc1ccc(Cl)c2cccnc12)N1CCCCC1 returned L3MBTL1 block 9%, Sfp PPTase inh 9%, JMJD2A Tudor -16%, HP1b chromo inh 19%, G9a block -8%[59 µM] and BAZ2B inh -3%.
`COc1cccc2oc(-c3ccco3)cc(=O)c12` gave L3MBTL1 block -15%, Sfp PPTase inh 3%, JMJD2A Tudor -8%, HP1b chromo inh 41%, G9a block 5.6µM* and BAZ2B inh -2%.
For CCCCCOc1ccc(N2C(=O)CC(N(O)c3ccccc3)C2=O)cc1 (stereo not given) the results were L3MBTL1 block -7%, Sfp PPTase inh -4%, JMJD2A Tudor -19%, HP1b chromo inh 18%, G9a block 50µM* and BAZ2B inh -2%.
`CCSc1ncc(Cl)c(C(=O)N(Cc2ccc(N(C)C)cc2)Cc2ccco2)n1` gave JMJD2A Tudor 18µM*, HP1b chromo inh inconclusive, G9a block 13µM* and BAZ2B inh 10µM*.
CN(Cc1ccccc1)C(C(=O)NC1CCCCC1)c1ccc(Cl)cc1 (stereo not given) was read as JMJD2A Tudor -1%, HP1b chromo inh 15%, G9a block 7%[59 µM] and BAZ2B inh 2%.
For COc1ccccc1NC(=O)C(=O)NCC(c1ccc2c(c1)OCO2)N1CCN(C)CC1 (stereo not given) the results were JMJD2A Tudor -13%, HP1b chromo inh 23%[57 µM], G9a block -6%[59 µM] and BAZ2B inh -2%.
`CC(C)NCCOCCOc1ccccc1F` gave Sfp PPTase inh -24%, JMJD2A Tudor 1.8µM*, HP1b chromo inh inconclusive, G9a block 4.5µM* and BAZ2B inh 50µM*.
O=C(CCl)Nc1ncc(S(=O)(=O)c2ccc([N+](=O)[O-])cc2)s1 was read as L3MBTL1 block 1%, JMJD2A Tudor -10% and HP1b chromo inh 14%.
COc1ccc(CCNc2nc(-c3ccccn3)cs2)cc1OC was read as Sfp PPTase inh inconclusive, JMJD2A Tudor inconclusive, HP1b chromo inh 8%[57 µM], G9a block inconclusive and BAZ2B inh 22µM*.
Screening Cc1cc(C)cc(OC(C)C(=O)NCCCn2ccnc2)c1 (stereo not given) returned Sfp PPTase inh 11%, JMJD2A Tudor -21%, HP1b chromo inh 3%, G9a block 18% and BAZ2B inh 0%.
`NNc1nc(-c2ccccc2Cl)nc2sc3c(c12)CCCC3` gave L3MBTL1 block -16%, Sfp PPTase inh 50µM*, JMJD2A Tudor -32%, HP1b chromo inh 4%, G9a block -1%[59 µM] and BAZ2B inh inconclusive.
For C=CCN(C(=O)CSc1nc2c(sc3ccccc32)c(=O)n1CCN(CC)CC)c1ccccc1 the results were Sfp PPTase inh 50µM*, JMJD2A Tudor inconclusive, HP1b chromo inh -9%, G9a block 45µM* and BAZ2B inh inconclusive.
CN(C)c1ccc(/C=C/C(=O)c2cc(Cl)ccc2O)cc1 was read as L3MBTL1 block 32µM*, Sfp PPTase inh -11%, JMJD2A Tudor 13µM*, HP1b chromo inh inconclusive, G9a block 4µM* and BAZ2B inh 6.3µM*.
Screening O=C(Nc1ccc(F)cc1)C(c1ccccc1)N1CCN(CC(=O)N2CCCC2)CC1 (stereo not given) returned L3MBTL1 block 1%, JMJD2A Tudor -4%, HP1b chromo inh 34%, G9a block inconclusive and BAZ2B inh 9%.
`O=C(C1=C(O)C(=O)N(CCOCCO)C1c1cccs1)c1cccs1` (stereo not given) gave L3MBTL1 block -6%, Sfp PPTase inh -21%, JMJD2A Tudor inconclusive, HP1b chromo inh 40%, G9a block 45µM* and BAZ2B inh inconclusive.
For O=C(NC(NC(=S)Nc1ccc(Cl)cc1Cl)C(Cl)(Cl)Cl)c1cccc([N+](=O)[O-])c1 (stereo not given) the results were L3MBTL1 block -9%, Sfp PPTase inh 15%, JMJD2A Tudor inconclusive, HP1b chromo inh inconclusive, G9a block inconclusive and BAZ2B inh inconclusive.
For C/C(CS(=O)(=O)c1ccc(Cl)cc1)=N/NC(N)=S the results were Sfp PPTase inh 79µM*, JMJD2A Tudor -8%, HP1b chromo inh 66%, G9a block -4% and BAZ2B inh -10%.
`O=C(Cc1ncc(C(F)(F)F)cc1Cl)NCc1cccnc1` gave Sfp PPTase inh 7%, JMJD2A Tudor -4%, HP1b chromo inh 37%, G9a block 13% and BAZ2B inh -8%.
For Oc1ccccc1-c1nnc(COc2ccc(Cl)cc2Cl)o1 the results were L3MBTL1 block -3%, Sfp PPTase inh -5%, JMJD2A Tudor 40µM*, HP1b chromo inh 7%, G9a block inconclusive and BAZ2B inh 4%.
`CC(C)C(=O)Nc1ccc(NC(=O)c2ccccn2)cn1` gave L3MBTL1 block 6%, Sfp PPTase inh -24%, JMJD2A Tudor inconclusive, HP1b chromo inh 14%, G9a block 25µM* and BAZ2B inh -5%.
For Nc1c(-c2ccccc2)c(CSc2nc3ccccc3[nH]2)nn1-c1ccc(C(=O)O)cc1 the results were L3MBTL1 block -12%, Sfp PPTase inh 25%, JMJD2A Tudor 22µM*, HP1b chromo inh inconclusive, G9a block inconclusive and BAZ2B inh 10%.
O=C(COc1ccccc1Cl)Nc1ccc(N2CCCC2)cc1 was read as Sfp PPTase inh 3%, JMJD2A Tudor inconclusive, HP1b chromo inh 2%, G9a block 7.9µM* and BAZ2B inh -39%.

Screening results deposited in PubChem by National Center for Advancing Translational Sciences (NCATS).
